Positions count from the first letter of the chain named. The full ranking holds about 16,000 sequences; the median of “ka relative to ugcaugu” is about 0.0091, and the highest 2% start at about 0.032. The sample holds the highest values, similar sequences and a random draw of the others, so the mix is not that of the screen.
T1: RBFOX1 RRM (Homo sapiens, UniProt Q9NWB1 109-208)
T1 sequence: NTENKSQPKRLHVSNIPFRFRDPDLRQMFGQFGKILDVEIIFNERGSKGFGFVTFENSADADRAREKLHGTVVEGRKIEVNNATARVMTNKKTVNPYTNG

B1: CAUAACG (DNA:RNA)
RNA: GGGAGACCGGAAUUCAGAUUGUCCCAUAACGUUAAAUCCCGUCGUAGCCACCA
DNA 1: CAATCTGAATTCCGGTCTCCC
DNA 2: TGGTGGCTACGACGGGATT
B2: UGUGGGC (DNA:RNA)
RNA: B1 RNA with C25U, A26G, A28G, A29G, C30G, G31C
DNA 1: CAATCTGAATTCCGGTCTCCC
DNA 2: TGGTGGCTACGACGGGATT
B3: UGGGCUG (DNA:RNA)
RNA: B1 RNA with C25U, A26G, U27G, A28G, A29C, C30U
DNA 1: CAATCTGAATTCCGGTCTCCC
DNA 2: TGGTGGCTACGACGGGATT
B4: UGGGGGC (DNA:RNA)
RNA: GGGAGACCGGAAUUCAGAUUGUCCUGGGGGCUUAAAUCCCGUCGUAGCCACCA
DNA 1: CAATCTGAATTCCGGTCTCCC
DNA 2: TGGTGGCTACGACGGGATT
B5: CACUUGC (DNA:RNA)
RNA: B1 RNA with U27C, A28U, A29U, C30G, G31C
DNA 1: CAATCTGAATTCCGGTCTCCC
DNA 2: TGGTGGCTACGACGGGATT
B6: GCAUGCG (DNA:RNA)
RNA: B1 RNA with C25G, A26C, U27A, A28U, A29G
DNA 1: CAATCTGAATTCCGGTCTCCC
DNA 2: TGGTGGCTACGACGGGATT
B7: GCAUGCC (DNA:RNA)
RNA: B4 RNA with U25G, G26C, G27A, G28U, G30C
DNA 1: CAATCTGAATTCCGGTCTCCC
DNA 2: TGGTGGCTACGACGGGATT
B8: AUAUGCA (DNA:RNA)
RNA: B1 RNA with C25A, A26U, U27A, A28U, A29G, G31A
DNA 1: CAATCTGAATTCCGGTCTCCC
DNA 2: TGGTGGCTACGACGGGATT
B9: GGAUGCG (DNA:RNA)
RNA: B1 RNA with C25G, A26G, U27A, A28U, A29G
DNA 1: CAATCTGAATTCCGGTCTCCC
DNA 2: TGGTGGCTACGACGGGATT
B10: CGAUGCC (DNA:RNA)
RNA: B4 RNA with U25C, G27A, G28U, G30C
DNA 1: CAATCTGAATTCCGGTCTCCC
DNA 2: TGGTGGCTACGACGGGATT
B11: GUAUGCC (DNA:RNA)
RNA: B4 RNA with U25G, G26U, G27A, G28U, G30C
DNA 1: CAATCTGAATTCCGGTCTCCC
DNA 2: TGGTGGCTACGACGGGATT
B12: GGAUGCC (DNA:RNA)
RNA: B4 RNA with U25G, G27A, G28U, G30C
DNA 1: CAATCTGAATTCCGGTCTCCC
DNA 2: TGGTGGCTACGACGGGATT
B13: CCAUGCC (DNA:RNA)
RNA: B1 RNA with A26C, U27A, A28U, A29G, G31C
DNA 1: CAATCTGAATTCCGGTCTCCC
DNA 2: TGGTGGCTACGACGGGATT
B14: GUAUGCA (DNA:RNA)
RNA: B1 RNA with C25G, A26U, U27A, A28U, A29G, G31A
DNA 1: CAATCTGAATTCCGGTCTCCC
DNA 2: TGGTGGCTACGACGGGATT
B15: GGAUGCA (DNA:RNA)
RNA: B4 RNA with U25G, G27A, G28U, G30C, C31A
DNA 1: CAATCTGAATTCCGGTCTCCC
DNA 2: TGGTGGCTACGACGGGATT
B16: ACAUGCG (DNA:RNA)
RNA: B1 RNA with C25A, A26C, U27A, A28U, A29G
DNA 1: CAATCTGAATTCCGGTCTCCC
DNA 2: TGGTGGCTACGACGGGATT
B17: GCAUCCC (DNA:RNA)
RNA: B1 RNA with C25G, A26C, U27A, A28U, A29C, G31C
DNA 1: CAATCTGAATTCCGGTCTCCC
DNA 2: TGGTGGCTACGACGGGATT
B18: AGGAUUU (DNA:RNA)
RNA: B4 RNA with U25A, G28A, G29U, G30U, C31U
DNA 1: CAATCTGAATTCCGGTCTCCC
DNA 2: TGGTGGCTACGACGGGATT
B19: CUUUGGG (DNA:RNA)
RNA: B1 RNA with A26U, A28U, A29G, C30G
DNA 1: CAATCTGAATTCCGGTCTCCC
DNA 2: TGGTGGCTACGACGGGATT
B20: GAACCCA (DNA:RNA)
RNA: B1 RNA with C25G, U27A, A28C, A29C, G31A
DNA 1: CAATCTGAATTCCGGTCTCCC
DNA 2: TGGTGGCTACGACGGGATT
B21: UUAGAUC (DNA:RNA)
RNA: B4 RNA with G26U, G27A, G29A, G30U
DNA 1: CAATCTGAATTCCGGTCTCCC
DNA 2: TGGTGGCTACGACGGGATT
B22: GGCGUGC (DNA:RNA)
RNA: B4 RNA with U25G, G27C, G29U
DNA 1: CAATCTGAATTCCGGTCTCCC
DNA 2: TGGTGGCTACGACGGGATT
B23: CUCGUCC (DNA:RNA)
RNA: B1 RNA with A26U, U27C, A28G, A29U, G31C
DNA 1: CAATCTGAATTCCGGTCTCCC
DNA 2: TGGTGGCTACGACGGGATT
B24: CCAUCUC (DNA:RNA)
RNA: B1 RNA with A26C, U27A, A28U, A29C, C30U, G31C
DNA 1: CAATCTGAATTCCGGTCTCCC
DNA 2: TGGTGGCTACGACGGGATT
B25: GCAUGCA (DNA:RNA)
RNA: B1 RNA with C25G, A26C, U27A, A28U, A29G, G31A
DNA 1: CAATCTGAATTCCGGTCTCCC
DNA 2: TGGTGGCTACGACGGGATT
B26: GUCCGCA (DNA:RNA)
RNA: B1 RNA with C25G, A26U, U27C, A28C, A29G, G31A
DNA 1: CAATCTGAATTCCGGTCTCCC
DNA 2: TGGTGGCTACGACGGGATT
B27: GCAUUAA (DNA:RNA)
RNA: GGGAGACCGGAAUUCAGAUUGUCCGCAUUAAUUAAAUCCCGUCGUAGCCACCA
DNA 1: CAATCTGAATTCCGGTCTCCC
DNA 2: TGGTGGCTACGACGGGATT
B28: GCAUCAG (DNA:RNA)
RNA: B27 RNA with U29C, A31G
DNA 1: CAATCTGAATTCCGGTCTCCC
DNA 2: TGGTGGCTACGACGGGATT
B29: GCAUCCG (DNA:RNA)
RNA: B27 RNA with U29C, A30C, A31G
DNA 1: CAATCTGAATTCCGGTCTCCC
DNA 2: TGGTGGCTACGACGGGATT
B30: CGCAUCG (DNA:RNA)
RNA: B1 RNA with A26G, U27C, A29U
DNA 1: CAATCTGAATTCCGGTCTCCC
DNA 2: TGGTGGCTACGACGGGATT
B31: UCCGAUU (DNA:RNA)
RNA: B4 RNA with G26C, G27C, G29A, G30U, C31U
DNA 1: CAATCTGAATTCCGGTCTCCC
DNA 2: TGGTGGCTACGACGGGATT

Biological target: T1, RBFOX1 RRM
Assay: EMSA; HiTS-Eq, 1 nM pool, 10 min; buffer printed only for the single-RNA assays: 10 mM Tris pH 7.5, 150 mM NaCl, 3.4 mM EDTA, 0.001% NP-40, 30 C
Conditions: tags: His6 N-terminal (pET28a); label: 5' 32P
Method in brief: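 Relative association constants, normalised to the cognate motif, were derived by comparing read counts of each RNA species with those of the control reaction. The RNA sequenced was the free fraction, separated by 8% native PAGE after a 10 min equilibration in 50 µL of 1 nM 5′-radiolabelled RNA (7 randomized nucleotides) with increasing concentrations of purified wild-type or mutant RbFox RRM.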

Row | Binder | binding signal
1 | B1 | 0.00316 KA relative to UGCAUGU
2 | B2 | 0.0102 KA relative to UGCAUGU
3 | B3 | 0.039 KA relative to UGCAUGU
4 | B4 | 0.014 KA relative to UGCAUGU
5 | B5 | 0.00965 KA relative to UGCAUGU
6 | B6 | 0.916 KA relative to UGCAUGU
7 | B7 | 0.829 KA relative to UGCAUGU
8 | B8 | 0.0145 KA relative to UGCAUGU
9 | B9 | 0.0222 KA relative to UGCAUGU
10 | B10 | 0.012 KA relative to UGCAUGU
11 | B11 | 0.0139 KA relative to UGCAUGU
12 | B12 | 0.0339 KA relative to UGCAUGU
13 | B13 | 0.00772 KA relative to UGCAUGU
14 | B14 | 0.0319 KA relative to UGCAUGU
15 | B15 | 0.0274 KA relative to UGCAUGU
16 | B16 | 0.00768 KA relative to UGCAUGU

Row | Binder | binding signal
17 | B17 | 0.0182 KA relative to UGCAUGU
18 | B18 | 0.0177 KA relative to UGCAUGU
19 | B19 | 0.00295 KA relative to UGCAUGU
20 | B20 | 0.00229 KA relative to UGCAUGU
21 | B21 | 0.0111 KA relative to UGCAUGU
22 | B22 | 0.0292 KA relative to UGCAUGU
23 | B23 | 0.00629 KA relative to UGCAUGU
24 | B24 | 0.00486 KA relative to UGCAUGU
25 | B25 | 0.751 KA relative to UGCAUGU
26 | B26 | 0.0155 KA relative to UGCAUGU
27 | B27 | 0.00489 KA relative to UGCAUGU
28 | B28 | 0.0121 KA relative to UGCAUGU
29 | B29 | 0.0325 KA relative to UGCAUGU
30 | B30 | 0.017 KA relative to UGCAUGU
31 | B31 | 0.00941 KA relative to UGCAUGU
